Our source for the growth values is PubChem BioAssay (NCI).

About 83,000 compounds went through this panel and 20% of them were active in at least one assay; those are over-represented in the sample as a whole.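 Assay: single dose, 48 h. Readout: percent growth (0 = no net growth; negative = cell death). Active: <10.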 Values without a mark were called inactive. Calls of active or inactive are those of the source.

Assay in all cases: NCI-60 one-dose screen, 48 h (100 = growth as untreated, 0 = no growth, -100 = all killed)
Common to all, as to conditions: 10 µM unless noted

The test system of experiment [1] is NCI-H23 lung.
Experiment [2] relates to NCI-H226 lung.
The subject of experiment [3] is NCI-H460 lung.
Experiment [4] has as its system HOP-92 NSCLC.
For experiment [5], the system named is NCI-H522 lung.
For experiment [6], the system named is A549/ATCC NSCLC.
The subject of experiment [7] is 786-0 renal.
The subject of experiment [8] is COLO 205 colon.
In experiment [9] the test system is DU-145 prostate.
Experiment [10] deals with K-562 leukemia.
In experiment [11] the test system is MALME-3M melanoma.
In experiment [12] the test system is MDA-MB-231 breast.
The subject of experiment [13] is RXF 393 renal.
Experiment [14] has as its system SF-268 CNS.
For experiment [15], the system named is SF-295 CNS.
Experiment [16] relates to SF-539 CNS.
Experiment [17] concerns UACC-257 melanoma.
For experiment [18], the system named is M14 melanoma.
In experiment [19] the test system is HOP-62 NSCLC.
In experiment [20] the test system is NCI-H322M lung.

On to `COc1cc(/C=C/C(=O)N2CCN(C(=O)c3cc(OC)c(OC)c(OC)c3)CC2)ccc1OCCCOc1cc2c(cc1OC)C(=O)N1CCC[C@H]1C=N2`, for which the growth in [1] was -13.6% (active); in experiment [2] it was -8.72% (active); in experiment [3], 6.44% (active); in experiment [4], -37.1% (active); in [5], -54.5% (active); in [6], 12.7%. The growth in experiment [7] is 11.7%; in experiment [8], -63.4% (active); in experiment [9], 8.43% (active); in experiment [10] it was 1.04% (active); in [11], -58.6% (active); in [12], 9.01% (active). Besides, the growth was -55.4% (active) in experiment [13]; 2.8% (active) in [14]; -33.4% (active) in experiment [15]; -32.3% (active) in experiment [16]; -11.7% (active) in experiment [17]; -80.2% (active) in experiment [18].

Regarding `CC1(C)N=C(N)N=C(N)N1c1ccc(S(=O)(=O)Nc2nccs2)cc1`, the growth in experiment [1] is 101%; in experiment [2], 101%; in [19] it was 95.8%; in experiment [3], 104%; in experiment [4], 87.2%; in experiment [5] it was 91.1%. For the same molecule, the growth is 96.1% in experiment [6]; 99.5% in experiment [7]; 105% in experiment [8]; 103% in experiment [9]; 98.9% in [10]; 99.3% in experiment [11]. In addition, the growth in experiment [12] is 103%; in experiment [13], 105%; in [14] it was 94.3%; in [15], 101%; in experiment [16], 95.1%; in experiment [17], 98.5%. Further, the growth in [18] is 99.6%.

In the case of `O=C1C=CC2(O)OC/C(=C\c3ccccc3)C(O)=C2C1=O` (stereo unspecified), the growth in experiment [1] is 36.1%; in experiment [2] it was 81%; in experiment [19], 5.5% (active); in experiment [3], 29.1%; in [4], -3.3% (active); in experiment [5] it was -73.1% (active). Further, the growth is 42.2% in experiment [6]; -41.3% (active) in [7]; 36.2% in experiment [8]; 24.2% in experiment [9]; 5.02% (active) in experiment [10]; -37.8% (active) in [11]. Besides, the growth in experiment [12] is -22.4% (active); in experiment [13], -64.7% (active); in [14], 19.1%; in experiment [15], 74.8%; in [16], -38.8% (active); in experiment [17] it was 65.9%. For the same molecule, in experiment [18], the growth is 27%.

As to `CCCCCc1ccc(S(=O)(=O)Nc2cc(-c3csc(NC(C)=O)n3)ccc2N2CCN(C)CC2)cc1`, the growth is 65.5% in experiment [1]; 94.1% in experiment [2]; 83.3% in experiment [19]; -11.4% (active) in experiment [3]; 36% in experiment [4]; 67.3% in [5]. Moreover, the growth in [6] is 55.8%; in experiment [7], 56.7%; in experiment [8], -38.9% (active); in experiment [9], 75.8%; in experiment [10], -32.6% (active); in experiment [11], -47.1% (active). Moreover, the growth in [12] was 51.8%; in experiment [13] it was 33.3%; in experiment [14], 72%; in experiment [15], 49.9%; in [16] it was 61.6%; in [17], -21.9% (active). Also, in experiment [18], the growth was -52.4% (active).

In the case of `C=C1CC[C@@H]2C(C)(C)[C@H](O)CC[C@@]2(C)[C@@H]1COc1ccc2ccc(=O)oc2c1`, the growth in [1] was 40.7%; in experiment [2], 28.5%; in [20], 92.4%; in experiment [3] it was 90.5%; in [4], 72.4%; in experiment [6], 51.5%. Moreover, the growth in [7] was 93%; in [8] it was 68.7%; in [9], 56.9%; in experiment [10], 41.9%; in experiment [11], 74.3%; in [12], 84%. In addition, the growth in [13] is 101%; in [14], 68.3%; in experiment [15], 48%; in experiment [16], 88.4%; in experiment [17] it was 69.4%; in experiment [18], 53.3%.

For the molecule `C=CC(=O)Nc1cccc(Oc2nccc(Nc3nnc(-c4ccc(Br)cc4)s3)n2)c1`, the growth in experiment [1] was 90.8%; in experiment [2], 105%; in experiment [19], 91%; in experiment [3], 101%; in experiment [4], 92%; in experiment [5], 84.4%. For the same molecule, the growth in experiment [6] was 100%; in [7], 101%; in [8], 108%; in experiment [9], 103%; in experiment [10], 92.6%; in experiment [11] it was 112%. In addition, the growth in experiment [12] was 88.2%; in [13], 101%; in experiment [14], 93.6%; in [15], 96%; in [16] it was 99.7%; in experiment [17], 105%. Also, the growth in experiment [18] is 116%.

In the case of `O=C(CSc1nnnn1-c1ccccc1)Nc1ccc(Oc2ccccc2)cc1`, the growth in experiment [1] was 101%; in [2], 87.5%; in experiment [19] it was 95.6%; in experiment [3] it was 110%; in [4] it was 75%; in experiment [5] it was 79.3%. The growth is 101% in experiment [6]; 102% in experiment [7]; 110% in experiment [8]; 111% in [9]; 120% in [10]; 133% in experiment [11]. Besides, the growth in experiment [12] is 94.2%; in [13] it was 111%; in experiment [14] it was 101%; in experiment [15], 100%; in [16], 111%; in experiment [17] it was 96.2%. Further, in experiment [18], the growth was 111%.

For the molecule `Cc1cc(C(=O)CCCC(=O)c2cc(C)c(O)c(C)c2)cc(C)c1O`, the growth in experiment [1] is 99.8%; in experiment [2], 85%; in [19], 98.9%; in [3] it was 112%; in experiment [4] it was 82.9%; in [5] it was 91.1%. Also, the growth in [6] is 104%; in [7] it was 93.9%; in [8], -53.1% (active); in [9], 109%; in experiment [10], 27.4%; in experiment [11] it was 92.3%. For the same molecule, the growth in experiment [12] is 98.1%; in experiment [13], 84.2%; in experiment [14], 99%; in [15] it was 99.9%; in [16], 102%; in experiment [17], 105%. For the same molecule, in experiment [18], the growth was 98.6%.

As to `Cc1ccc2cnc(N)c(C#Cc3cc(C(=O)Nc4ccc(CN5CCN(C)CC5)c(C(F)(F)F)c4)cnc3C)c2c1`, the growth is -29.6% (active) in [1]; 7.1% (active) in experiment [2]; -35.9% (active) in [19]; -83% (active) in experiment [3]; -32% (active) in [4]; -10.2% (active) in experiment [5]. Further, the growth is -85.5% (active) in experiment [6]; -82.8% (active) in [7]; -41.2% (active) in experiment [8]; -95% (active) in experiment [9]; -43% (active) in experiment [10]; -74.7% (active) in experiment [11]. The growth in [12] is -70.5% (active); in experiment [13], -91.2% (active); in [14], 17.4%; in experiment [15], 37.4%; in experiment [16], -85.9% (active); in [17], 31.9%. Further, the growth in [18] is -90.3% (active).

Regarding `COc1ccccc1/C=C/C(=O)Nc1ccc(F)cc1`, the growth in [2] was 98%; in experiment [20], 104%; in [19] it was 88.7%; in experiment [3] it was 102%; in experiment [4] it was 86.8%; in [5], 72.4%. Further, the growth in experiment [6] is 92.9%; in experiment [7], 97.7%; in experiment [8], 101%; in experiment [9] it was 98.6%; in experiment [10], 84.8%; in experiment [11], 95.9%. In addition, the growth in experiment [12] was 88.6%; in experiment [13] it was 102%; in [14] it was 99.7%; in experiment [15], 96%; in experiment [16] it was 101%; in experiment [17], 99.4%. In addition, in [18], the growth was 96.7%.

In the case of `CN1CCN(Cc2ccc(NC(=O)c3cncc(C#Cc4cnc(N)cc4C#N)c3)cc2C(F)(F)F)CC1`, the growth was 7.61% (active) in experiment [2]; 17% in experiment [20]; 12.1% in experiment [19]; 7.15% (active) in [3]; -5.52% (active) in experiment [4]; 9.51% (active) in experiment [5]. The growth in experiment [6] is 19.2%; in experiment [7] it was 24.9%; in experiment [8] it was -31.2% (active); in experiment [9], 21.1%; in experiment [10], 15.9%; in [11] it was -4.04% (active). Moreover, the growth is 6.83% (active) in [12]; 13.4% in experiment [13]; 23.5% in experiment [14]; 24.5% in experiment [15]; -12% (active) in [16]; 3.84% (active) in experiment [17]. Besides, in experiment [18], the growth was -23.1% (active).

In the case of `O=C(N/N=C/c1ccc(Cl)cc1)c1ccc(NC(=O)c2ccccn2)cc1`, the growth in [2] is 42.8%; in experiment [20], 66.4%; in [19], 59.4%; in [3] it was 4.21% (active); in experiment [4] it was 51.6%; in experiment [5], 73.3%. Further, the growth was 26.1% in experiment [6]; 4.44% (active) in experiment [7]; 59.1% in experiment [8]; 60.7% in [9]; 61% in experiment [10]; 44.9% in [11]. The growth in experiment [12] was 41.4%; in [13], 64.7%; in experiment [14] it was 70.5%; in [15], 56.4%; in [16] it was 46%; in [17], 63.3%. The growth in [18] is 55.4%.
